# The whole screen tested about 360,000 compounds, of which about 3,700 (1%) were called active. Inconclusive results (about 2%) are left out.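 How the source made its calls: active means normalized GFP-positive differentiation at or above the plate's own cutoff, the solvent-only control mean plus 3 SD; inconclusive means no clear call, values can overlap the other calls; inactive means the rest.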 Many of the other results were omitted from the sample, so actives are more common in it than they were.
# Experiment: HoxA9-arrested leukemia cell differentiation promoters – flow cytometry, MLPCN library, primary screen (AID 624256);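 on GFP+ MAC1+ double positive: cells exposed to compound for four days before flow analysis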;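 on normalized GFP-positive differentiation: cells exposed to compound for four days before flow analysis; 0% = DMSO wells and 100% = fulvestrant positive control at 5 µM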
# Conditions: ER-HoxA9 myeloid progenitors, lysozyme-GFP differentiation, at 10 µM; GFP+ MAC1+ double positive: measured here: differentiation confirmed by MAC1 staining, stronger effect = higher value; normalized GFP-positive differentiation: stronger effect = higher value
SMILES,GFP+ MAC1+ double positive [%],outcome,normalized GFP-positive differentiation
O=C1NC[C@H](Cc2ccc(O)cc2)N(C[C@H]2CCCN2C[C@H](Cc2ccccc2)N2C[C@H](Cc3ccccc3)N(CCc3ccccc3)C(=O)C2=O)C1=O,1,inactive,
O=S1(=O)CC(N2CCN(CCO)CC2)CN1Cc1cn(Cc2ccc(Cl)cc2)nn1 (stereo unspecified),1.6,inactive,
CC(C)OC(=O)CC(=O)CC(O)c1cccc([N+](=O)[O-])c1 (stereo unspecified),3.1,inactive,
COC(=O)C[C@@H]1C=C[C@@H](NC(=O)c2cccnc2)[C@@H](CO)O1,1.2,inactive,
COc1ccc(S(=O)(=O)N2CCOCC2)cc1C(=O)Nc1nc2ccccc2s1,27.7,,33.1% (active)
N#CC1=C(N)Oc2c(sc3ccccc23)C1c1ccco1 (stereo unspecified),2.5,,197% (active)
CC1(C(=O)NS(=O)(=O)Cc2cccc(Cl)c2)CCN1C(=O)Cc1ccc(Cl)cc1Cl (stereo unspecified),0.5,inactive,
COC(=O)c1ccc(-c2noc(CN(Cc3ccccn3)CC3CCCO3)n2)cc1 (stereo unspecified),0.3,inactive,
Cc1cccc(N2CCN(C(=O)c3cccc(S(=O)(=O)N4CCc5ccccc5C4)c3)CC2C)c1 (stereo unspecified),7.3,,31.5% (active)
O=S1(=O)CC(N2CCN(c3ccccn3)CC2)CN1Cc1ccc(F)cc1 (stereo unspecified),0.9,inactive,
CCOc1ccc(/C=C(/C#N)c2nnc(N3CCOCC3)n2-c2ccccc2)cc1OC,0.8,inactive,
Cc1cc(C)cc(NC(=O)CCN2C(=O)c3ccccc3C2=O)c1,0.5,inactive,
Cc1nc(Nc2ccccc2F)c2nnn(Cc3ccccc3Cl)c2n1,0.5,inactive,
COc1cccc(CNc2nc(NCc3cccs3)nc3ccsc23)c1,1.5,inactive,
O=C(Nc1ccccc1N1CCOCC1)c1ccncc1,1.1,inactive,
CCOc1ncccc1C(=O)NCCc1ccc(OC)cc1,0.2,inactive,
CNC(=S)NNC(=O)c1sccc1OCc1ccccc1,2.8,,6.37% (active)
Cc1cc(=O)oc2ccc(OCC(=O)O)cc12,2.2,inactive,
O=[N+]([O-])c1ccc(CN2CC(N3CC=CC3)CS2(=O)=O)cc1 (stereo unspecified),0.8,inactive,
O=C1C=CN2CCCC2CC1 (stereo unspecified),1.2,,7.96% (active)
O=C(NCc1cccnc1)c1cc(C2CCCN(C(=O)CCCc3ccccc3)C2)on1 (stereo unspecified),0.8,inactive,

SMILES,GFP+ MAC1+ double positive [%],outcome,normalized GFP-positive differentiation
CCOc1nc(-c2ccc(OC)cc2)ccc1-c1noc(-c2cc(OC)c(OC)c(OC)c2)n1,26.5,,69% (active)
CCOC(=O)[C@]12CCCC=C1N(CCC1=CCCCC1)C(=O)[C@H](CC(=O)N1CCCCC1)C2,3,inactive,
CCCNC(=O)C[C@@H]1CC[C@@H]2[C@H](COC[C@H](O)CN2C(=O)c2cc(Cl)cc(Cl)c2)O1,0.9,inactive,
COc1cc(C2CC(=O)c3cnc(NC(C)=O)nc3C2)cc(OC)c1OC (stereo unspecified),0.9,inactive,
CCOC(=O)[C@]12CCCC=C1N(Cc1cccc3ccccc13)C(=O)[C@H](CC(=O)NCC13CC4CC(CC(C4)C1)C3)C2,2.1,inactive,
COc1ccc(C(C(=O)NCc2ccccc2)n2c(=O)c(-c3ccccc3)nc3ccccc32)cc1 (stereo unspecified),5.2,inactive,
Cc1ccc(Nc2nnc(SC(C)C(=O)NC3CC3)s2)cc1 (stereo unspecified),0.7,inactive,
CCOC(=O)CNC(=O)c1nn(-c2cccc(OC)c2)c(=O)c2ccccc12,0.7,inactive,
COC(=O)c1ccc2nc(-c3ccc(F)cc3)c(Cc3ccc(C)cc3)n2c1,0.7,inactive,
Cc1ccc(S(=O)(=O)NCC(C)NS(C)(=O)=O)cc1 (stereo unspecified),2,inactive,
C#CCNC(=O)C[C@@H]1C[C@@]2(C(=O)OCC)CCCC=C2N(Cc2ccco2)C1=O,1.5,inactive,
COc1ccc(CC(N)c2csc(NC(=O)NC(c3ccccc3)c3ccccc3)n2)cc1 (stereo unspecified),1.7,inactive,
O=C(c1ccccc1)N1CCC(CC2CC(c3ccc(Cl)cc3)=NO2)(C(=O)NCC2CCCCC2)CC1 (stereo unspecified),1.5,inactive,
CC(C)c1nc(SCC(=O)Nc2cccc(C(=O)O)c2)c2c3c(sc2n1)CCCC3,1.4,inactive,
O=C(Nc1ccc2sc3ccccc3c(=O)c2c1)c1ccccc1Cl,0.3,,12.5% (active)
O=C(Cc1ccc(-c2ccccc2)cc1)NC(c1ccccc1)c1ccccc1,0.3,inactive,
CCOC(=O)c1c(-c2ccccc2)oc2ccc(OCC(=O)NN)cc12,1.9,,26.6% (active)
COCCNC(=O)C1CCCN(Cc2ccccc2Cl)CC1 (stereo unspecified),0.5,inactive,
CCCCn1nnnc1C(c1cc2ccccc2o1)N(C)Cc1ccc(Cl)c(Cl)c1 (stereo unspecified),0.9,inactive,
CCOc1ccc(CCN2C(=O)C(=O)N([C@@H](Cc3ccc(O)cc3)CN3CCC[C@H]3CN3C(=O)C(=O)NC[C@@H]3CC(C)C)C[C@@H]2Cc2ccccc2)cc1,1,inactive,
CCC(C)CN1C(=O)CSCC1(C)C(=O)NCc1ccccc1 (stereo unspecified),1.5,inactive,

SMILES,GFP+ MAC1+ double positive [%],outcome,normalized GFP-positive differentiation
Cc1ccc(Nc2nc(Cl)c(C=O)s2)cc1,1.3,,146% (active)
CCc1nc2c(OCC(=O)C(C)(C)C)cccn2c1N(C)C(=O)c1ccccc1F,0.3,inactive,
CCNC(=O)c1cc2c(c(-c3cccc(-c4cncnc4)c3)n1)[C@H](CCO)N(C(C)=O)C2,0.5,inactive,
O=C(C[n+]1ccc2c(c1)nnn2-c1ccccc1)c1ccc(Cl)cc1,0.8,,63.4% (active)
Cc1cccc(-n2c(SCC(=O)Nc3cccc(S(=O)(=O)NC4=NCCCCC4)c3)nc3ccccc3c2=O)c1C,2.9,,30% (active)
Cc1ccc(COc2ccc(C(=O)NN)cc2)cc1,4.6,,335% (active)
CCN(CC)S(=O)(=O)c1ccc(N2CCOCC2)c(NC(=O)c2ccc(=O)n(C)n2)c1,0.1,inactive,
CC1(C(=O)O)CCCN(C(=O)/C=C/c2ccccc2)C1 (stereo unspecified),2.1,inactive,
CCOc1ccc(CCN2C(=O)C(=O)N([C@@H](CC(C)C)CN3CCC[C@H]3CN3C(=O)C(=O)NC[C@@H]3Cc3ccccc3)C[C@@H]2CC(C)C)cc1,1.6,inactive,
CC1(C(=O)NCc2ccccc2)CN(S(C)(=O)=O)CC(=O)N1CC(F)(F)F (stereo unspecified),1.4,inactive,
COc1ccc(COC[C@H](CC(C)C)N2CCN(C(=O)c3cccc(C(F)(F)F)c3)CCC2=O)cc1,0.4,inactive,
CCOC(=O)[C@]12CCCC=C1N(CCC1=CCCCC1)C(=O)[C@H](CC(=O)NCCCOC)C2,2.8,inactive,
N#C/C(=C/c1ccc(N2CCOCC2)o1)C(=O)N1CCOCC1,0.4,inactive,
Cc1ccc(C)c(S(=O)(=O)N2CCN(c3ncnc4sccc34)CC2)c1,2.8,,41.1% (active)
Cc1ccc(S(=O)(=O)NC(=O)COc2ccccc2C)cc1,0.4,inactive,
CC(C)NC(=O)C1(C)CCCCN1Cc1cccc(C(F)(F)F)c1 (stereo unspecified),1.4,inactive,
CC(=O)Nc1cc(-c2ccccc2N(C)C)cn2c(-c3ccc(F)c(Cl)c3)cnc12,1,inactive,
Cc1nc2cc(NC(=O)Nc3cccc(F)c3)ccc2n1C,0.6,inactive,
CC(C)(O)C#Cc1ccc(CNC[C@H]2O[C@@H](n3cnc4c(=O)[nH]c(N)nc43)[C@H](O)[C@@H]2O)s1,0.8,inactive,
O=S1(=O)CC(N2CCN(Cc3ccccc3F)CC2)CN1Cc1cn(Cc2cccc(C(F)(F)F)c2)nn1 (stereo unspecified),1,inactive,
CC(C)c1ccc(-c2noc(C3CCCN(S(C)(=O)=O)C3)n2)cc1 (stereo unspecified),2.8,inactive,

SMILES,GFP+ MAC1+ double positive [%],outcome,normalized GFP-positive differentiation
O=C(OC1CC2CC1[C@H]1CCCCN1C2=O)N1CCOCC1 (stereo partly specified),0.9,inactive,
CCc1noc(C)c1C(=O)OCC(=O)c1ccc(NC(=O)CC(C)C)cc1,1.1,inactive,
N#Cc1c(C(F)(F)F)cc(-c2ccccc2)nc1SCC(=O)N1CCOCC1,1.4,inactive,
O=C(O)Cc1ccc(-c2ccccc2)cc1,2.6,,92.4% (active)
CC1(C(=O)NS(=O)(=O)Cc2cccc(Cl)c2)CCN1C(=O)Cc1ccccc1 (stereo unspecified),1.3,inactive,
CCOC(=O)/C=C/C(=O)OCC(=O)NC(c1ccccc1)c1ccccc1,0.4,inactive,
O=C(Nc1cccc(NC(=O)c2ccccc2[N+](=O)[O-])c1)c1ccccc1Cl,0.4,inactive,
NNC(=O)c1oc2nc(-c3ccccc3)cc(-c3ccco3)c2c1N,1,,38.1% (active)
CCCCn1c(N)c(N(CC)C(=O)c2ccc(N(C)S(=O)(=O)c3ccc(C)cc3)cc2)c(=O)[nH]c1=O,1.1,inactive,
CCCCCc1c(-c2cccc(Br)c2)ncn1CCc1ccccc1OC,1,inactive,
Cc1ccc2[nH]c(=O)c(-c3nc4c(C)cccn4c3NCc3ccco3)cc2c1,0.8,inactive,
CC1(C(=O)Nc2ccc3c(c2)OCCO3)CSCC(=O)N1CCOc1ccccc1 (stereo unspecified),3.3,inactive,
CCCCCn1nnnc1-c1nc2cc3ccccc3cc2[nH]c1=O,1.8,inactive,
Cc1cc(C)n2c(Nc3c(C)cccc3C)c(CCc3ccccc3)nc2n1,0.8,inactive,
COc1cc(C=C(OC(C)=O)c2ccc3c(c2)OCO3)cc(OC)c1OC,0.8,inactive,
Cc1ccc(COc2ccc(/C=N/NC(=O)CN3CCCCC3)cc2)cc1,0.2,inactive,
COC(=O)[C@]12CCCCC=C1N(Cc1ccccc1)C(=O)[C@H](CC(=O)NCc1ccc(C)o1)C2,1.2,inactive,
Nc1ccc(S(=O)(=O)NC(=O)c2ccccc2)cc1,0.9,inactive,
CN(C)c1cccc(NC(=O)c2ccc(-c3ccc(F)c(F)c3)c3ccoc23)c1,1.3,inactive,
O=C(O)COc1nsnc1N1CCOCC1,0,inactive,

# Reference: PubChem BioAssay AID624256 (NMMLSC, 2012)
